The list is not random: actives were taken first. Their share in the collection is about 2.5%.
WRN helicase inh: inhibitors of human WRN helicase | Q14191 | WRN helicase unwinding, fluorescent forked duplex, kinetic | Potency, µM (top dose mostly 114 µM), for inactives: at the highest dose activity change, negative = inhibition, actives largely listed as inhibitors | 0.46% of 360,000 active | AID 651768; note: % is set by controls: 0 for no effect and ±100 for the full control effect; nearly all actives have a fitted effect of over 55% in size
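Fluorescence dequenching readout, ex 525 nm/em 598 nm, kinetic mode: forked duplex DNA (100 nM final) with adjacent fluorophore and quencher unwound by WRN (20 nM final) with 2 mM ATP. Compound preincubation 15 min, room temperature.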
Pol kappa inh: inhibitors of human DNA polymerase kappa | 0.53% of 400,000 active | AID 588579 | Potency, µM (titrated, usually from 107 µM), without a hit: top-dose activity, negative = inhibition, most hits filed as inhibitors | Q9UBT6 | purified Pol kappa, fluorescent DNA synthesis assay, 10 min; note: % is set by controls: 0 for no effect and ±100 for the full control effect
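10 nM Pol kappa was preincubated with compounds for 15 min at room temperature. Reaction started with 50 nM (final) substrate. Fluorescence read kinetically at 0 and 10 min.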
POLH inh: inhibitors of human DNA polymerase eta; Q9Y253; recombinant Pol eta, fluorescent DNA replication assay; Potency, µM (doses to about 114 µM), for the others: at the highest dose activity change, negative = inhibition, usual class: inhibitors; 1.2% of 390,000 active; note: % is set by controls: 0 for no effect and ±100 for the full control effect
Target sequence (Q9Y253 whole entry, looked up): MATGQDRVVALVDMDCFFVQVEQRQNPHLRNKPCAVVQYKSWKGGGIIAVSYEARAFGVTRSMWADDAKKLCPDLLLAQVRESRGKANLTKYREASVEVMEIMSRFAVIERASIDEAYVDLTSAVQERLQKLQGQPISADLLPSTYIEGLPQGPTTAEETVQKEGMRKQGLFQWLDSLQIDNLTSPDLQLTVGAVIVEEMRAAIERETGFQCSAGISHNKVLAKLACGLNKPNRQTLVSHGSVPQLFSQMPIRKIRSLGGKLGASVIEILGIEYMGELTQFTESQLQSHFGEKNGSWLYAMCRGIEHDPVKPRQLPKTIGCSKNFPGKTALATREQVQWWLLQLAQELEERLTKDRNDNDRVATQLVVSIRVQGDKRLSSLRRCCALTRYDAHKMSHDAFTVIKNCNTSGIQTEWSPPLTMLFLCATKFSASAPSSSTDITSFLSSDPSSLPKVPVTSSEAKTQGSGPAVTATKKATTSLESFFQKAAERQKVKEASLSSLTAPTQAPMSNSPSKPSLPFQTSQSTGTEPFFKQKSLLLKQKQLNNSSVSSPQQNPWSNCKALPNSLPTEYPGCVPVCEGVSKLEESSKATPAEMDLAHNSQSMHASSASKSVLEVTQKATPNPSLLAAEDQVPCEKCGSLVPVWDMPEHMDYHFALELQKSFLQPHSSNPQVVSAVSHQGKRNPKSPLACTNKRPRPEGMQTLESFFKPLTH
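Pol eta (10 nM) was preincubated with compounds for 15 min at room temperature, after which fluorescent replication substrate (50 nM final) was added to start the reaction. Fluorescence was read kinetically at 0 and 10 min.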
POLI inh: blocks human DNA polymerase iota activity; Pol iota fluorescent replication assay, 10 min; 1% of 390,000 active; Potency, µM (titrated, usually from 115 µM), for the others: top-dose activity, negative = inhibition, actives largely listed as inhibitors; AID 588590
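Fluorescent replication assay read twice, at 0 min and 10 min after adding 50 nM (final) substrate. Enzyme (10 nM) and compounds were first incubated 15 min at room temperature; enzyme-free buffer wells were negative controls.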
Pol beta inh: DNA polymerase beta (human) inhibition; Pol beta primer extension/strand displacement, fluorescence kinetic; Potency, µM (highest dose often 114 µM), inactives show top-dose activity change, negative = inhibition, most hits filed as inhibitors; 1.3% of 340,000 active; P06746; AID 485314; note: % is set by controls: 0 for no effect and ±100 for the full control effect
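Preincubation: enzyme (10 nM) with compound, 15 min, RT. Reaction: substrate added to 50 nM final. Reads: 0 and 10 min. Analysis: normalized, Hill fit.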
L3MBTL1 block: blocks human L3MBTL1; Q9Y468; AlphaScreen L3MBTL1–H3K9me1 peptide binding; Potency, µM (top dose mostly 57.1 µM), inactives show at the highest dose activity, negative = inhibition, usual class: inhibitors; 0.66% of 230,000 active; note: % is set by controls: 0 for no effect and ±100 for the full control effect; nearly all actives have a fitted effect of over 60% in size
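L3MBTL1 50 nM + b-AHA-H3(1-15)K9me1 75 nM, 30 min RT; compound added, 30 min RT; streptavidin donor/Ni-chelate acceptor beads 10 ug/mL each final, 30 min RT dark; AlphaScreen read.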
Numbers without * were called inactive; ? = inconclusive; / = not tested or not shown; ! = not active in a repeat; [ ] = dose if it differs, or a comment. Calls come from the whole dose curve; as a rule, active = well fitted curve in the direction sought with a large enough effect; inconclusive = small, poorly fitted or top-dose-only effect, or another doubt; inactive = no such curve, though single readings can be large; an effect the other way counts as inactive or inconclusive. Potency is the fitted concentration of half-maximal effect.

SMILES | WRN helicase inh | Pol kappa inh | POLH inh | POLI inh | Pol beta inh | L3MBTL1 block
CCCN(C(=O)Cc1nc(N)n[nH]1)C1(C(=O)Nc2ccccc2C)CCCCC1 | 1% | -13% | -10% | 8% | 5% | ?
O=c1cc(-c2ccc(F)cc2)[nH][nH]1 | 4%[11.6 µM] | -1% | -19% | 1.8µM* | 2% | -5%
O=C(CSc1ccc2nnc(-c3cccnc3)n2n1)NCc1ccco1 | -9% | -10% | -2% | -13% | 0% | /
CCCCN(CCCC)S(=O)(=O)c1ccc(NC(=O)Cc2cccs2)cc1 | -5%[11.6 µM] | ? | 79µM* | 50µM* | ? | /
Cc1coc2c(C)c3oc(=O)c(CCC(=O)NCCN4CCOCC4)c(C)c3cc12 | 3% | 13% | -17% | 51% | 26% | 0%
Cc1ccc(-c2csc(NC(=O)c3ccc([N+](=O)[O-])o3)n2)cc1 | 3% | 1% | 79µM* | -7% | 1% | /
O=c1c2ccccc2nc(SCc2cc(=O)n3ccsc3n2)n1CCCO | / | / | / | / | 32µM* | /
Cc1nc2ccc(NC(=O)c3cc([N+](=O)[O-])cc([N+](=O)[O-])c3Cl)cc2s1 | 10µM* | -9% | ? | ? | -1% | -9%
O=C(O)c1ccc2c(ccc3nn(-c4ccc(/C=C/c5ccc(-n6nc7ccc8cc(C(=O)O)ccc8c7n6)cc5[S+](=O)([O-])[O-])c([S+](=O)([O-])[O-])c4)nc32)c1 | / | 1.8µM* | / | ? | / | /
CC(C)(C)OC(=O)N1CCC(c2c(C(=O)NCc3ccccn3)cnn2-c2ccccc2Cl)CC1 | / | -6% | 2% | 27% | 50% | /
CN(C)c1ccc(C(=C2C=CC(=[N+](C)C)C=C2)c2c(O)c(S(=O)(=O)[O-])cc3cc(S(=O)(=O)O)ccc23)cc1 | / | 8.9µM* | / | ? | / | /
Cc1ccc(C(CNS(=O)(=O)c2cc(F)ccc2F)N2CCN(C)CC2)cc1 (stereo not drawn) | -4% | -10% | -3% | 9% | / | -8%
CCOc1ccc(OCC)c(NC(=O)C2CCCN(S(=O)(=O)c3cc(Br)cc4c3N(C(=O)CC)CC4)C2)c1 (stereo not drawn) | / | -24% | -4% | 89µM* | 0% | /
CS(=O)(=O)N1CCN(/[N+]([O-])=N/Oc2ccc([N+](=O)[O-])cc2[N+](=O)[O-])CC1 | / | 11% | / | ? | / | /
O=C(CN(C(=O)CNS(=O)(=O)c1ccc(F)cc1)c1ccccc1)NCc1ccco1 | -4% | 13% | -2% | -11% | 11% | /
COc1ccc(C(c2c(C)[nH]n(-c3ccccc3)c2=O)c2c(C)[nH]n(-c3ccccc3)c2=O)cc1OC | ? | -12% | -5% | 1.3µM* | 32% | ?
COc1ccc2c(c1)-c1nc(NC(=O)c3ccc(C)cc3)sc1CC2 | / | -12% | -22% | 5% | -27% | /
O=C(Cn1sc2ccccc2c1=O)NC12CC3CC(CC(C3)C1)C2 | 40µM* | -3% | 0% | ? | 1% | /
Nc1c(Cl)cc2c(c1Oc1ccccc1)C(=O)c1ccccc1C2=O | -24% | -7% | -15% | 11% | ? | /
CC(=O)Nc1ccc(S(=O)(=O)Nc2nc3ccccc3nc2Nc2ccc(S(N)(=O)=O)cc2)cc1 | -12% | -13% | -7% | 155% | 22% | 0%
CCCCc1nc(NCCNC(=O)c2ccco2)c(C#N)c2c1CSC(C)(C)C2 | ? | ? | 89µM* | ? | 4% | /
COc1ccccc1CC(=O)Nc1ccc2c(c1)OC1(CCCC1)O2 | -1% | -1% | -14% | -19% | / | -9%
O=C(N/N=C/c1c(-c2ccccc2)[nH]c2ccccc12)c1cccnc1 | -23% | -23% | -13% | -26% | ? | -5%[11.4 µM]
O=C1C=CC(O)(c2cc(=O)c3c(O)cc(O)cc3o2)C=C1 | -13%[11.6 µM] | -8% | ? | 6.3µM* | 14% | 7%
COc1ccccc1NS(=O)(=O)c1cc(N)ccc1N1CCCC1 | -24% | -12% | -25% | 79µM* | / | -14%
CCCCNC(=O)CCC(=O)NNc1nc2ccccc2c2nc(-c3ccccc3)nn12 | -7% | 3% | 6% | -6% | 89µM*! | 8%
O=C(CS(=O)(=O)c1ccccc1)Nc1ccc(Cl)cn1 | 7% | -8% | -20% | 43% | 2% | /

Screening results: PubChem, National Center for Advancing Translational Sciences (NCATS)
